# Measurements: the supplement of paper PMC10849652
# About 8,800 targets were measured; listed, in parts, are those with a hit and a random draw of the rest. About 0.5% of all pairs of compound and target were hits. A number with no mark means an inactive call.
# Compound: Cc1sc2c(c1C)C(c1ccc(Cl)cc1)=N[C@@H](CC(=O)OC(C)(C)C)c1nnc(C)n1-2
# Experiment: log2 fold change, soluble protein after heating vs DMSO (PISA); higher = thermal stabilisation; K562 lysate, 10 uM; active = over 0.2 and 3.5 SD of the protein, either way, in both replicates (recomputed)
# Method in brief: (§1)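 Quantification was by TMTpro 16plex LC-MS/MS with equalised channel sums, applied to the supernatant after 21,000xg for 90 min. Samples were crude K562 extract at 1 mg/mL protein in PBS pH 7.4 with 1 mM MgCl2, treated with 10 μM compound for 30 min, heated for 3 min across 48°C-58°C, pooled and brought to 0.5% NP-40 at 4°C. Values are log-two fold changes in thermal stability relative to solvent controls, from duplicates.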
# Sequence of UniProt Q99871 (Q99871 whole entry, looked up): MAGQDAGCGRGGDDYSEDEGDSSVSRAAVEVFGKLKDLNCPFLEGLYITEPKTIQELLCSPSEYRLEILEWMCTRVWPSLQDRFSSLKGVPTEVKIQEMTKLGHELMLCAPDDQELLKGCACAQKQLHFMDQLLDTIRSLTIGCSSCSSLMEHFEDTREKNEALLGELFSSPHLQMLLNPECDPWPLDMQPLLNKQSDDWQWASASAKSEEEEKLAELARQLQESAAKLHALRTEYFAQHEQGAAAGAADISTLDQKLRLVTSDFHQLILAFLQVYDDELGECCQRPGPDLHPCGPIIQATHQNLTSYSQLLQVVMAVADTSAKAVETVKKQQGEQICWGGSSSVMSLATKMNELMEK
# Sequence of UniProt Q99795 (Q99795 whole entry, looked up): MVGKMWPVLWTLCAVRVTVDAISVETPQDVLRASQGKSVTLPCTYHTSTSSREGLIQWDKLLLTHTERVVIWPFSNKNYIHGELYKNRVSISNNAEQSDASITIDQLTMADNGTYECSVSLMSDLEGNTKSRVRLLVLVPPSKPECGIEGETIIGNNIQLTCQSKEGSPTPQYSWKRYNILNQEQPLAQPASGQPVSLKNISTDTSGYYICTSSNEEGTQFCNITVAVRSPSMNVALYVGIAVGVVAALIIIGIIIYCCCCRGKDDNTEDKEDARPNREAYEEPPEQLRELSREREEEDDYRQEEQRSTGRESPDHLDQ
# Sequence of UniProt P42858 (P42858 whole entry, looked up): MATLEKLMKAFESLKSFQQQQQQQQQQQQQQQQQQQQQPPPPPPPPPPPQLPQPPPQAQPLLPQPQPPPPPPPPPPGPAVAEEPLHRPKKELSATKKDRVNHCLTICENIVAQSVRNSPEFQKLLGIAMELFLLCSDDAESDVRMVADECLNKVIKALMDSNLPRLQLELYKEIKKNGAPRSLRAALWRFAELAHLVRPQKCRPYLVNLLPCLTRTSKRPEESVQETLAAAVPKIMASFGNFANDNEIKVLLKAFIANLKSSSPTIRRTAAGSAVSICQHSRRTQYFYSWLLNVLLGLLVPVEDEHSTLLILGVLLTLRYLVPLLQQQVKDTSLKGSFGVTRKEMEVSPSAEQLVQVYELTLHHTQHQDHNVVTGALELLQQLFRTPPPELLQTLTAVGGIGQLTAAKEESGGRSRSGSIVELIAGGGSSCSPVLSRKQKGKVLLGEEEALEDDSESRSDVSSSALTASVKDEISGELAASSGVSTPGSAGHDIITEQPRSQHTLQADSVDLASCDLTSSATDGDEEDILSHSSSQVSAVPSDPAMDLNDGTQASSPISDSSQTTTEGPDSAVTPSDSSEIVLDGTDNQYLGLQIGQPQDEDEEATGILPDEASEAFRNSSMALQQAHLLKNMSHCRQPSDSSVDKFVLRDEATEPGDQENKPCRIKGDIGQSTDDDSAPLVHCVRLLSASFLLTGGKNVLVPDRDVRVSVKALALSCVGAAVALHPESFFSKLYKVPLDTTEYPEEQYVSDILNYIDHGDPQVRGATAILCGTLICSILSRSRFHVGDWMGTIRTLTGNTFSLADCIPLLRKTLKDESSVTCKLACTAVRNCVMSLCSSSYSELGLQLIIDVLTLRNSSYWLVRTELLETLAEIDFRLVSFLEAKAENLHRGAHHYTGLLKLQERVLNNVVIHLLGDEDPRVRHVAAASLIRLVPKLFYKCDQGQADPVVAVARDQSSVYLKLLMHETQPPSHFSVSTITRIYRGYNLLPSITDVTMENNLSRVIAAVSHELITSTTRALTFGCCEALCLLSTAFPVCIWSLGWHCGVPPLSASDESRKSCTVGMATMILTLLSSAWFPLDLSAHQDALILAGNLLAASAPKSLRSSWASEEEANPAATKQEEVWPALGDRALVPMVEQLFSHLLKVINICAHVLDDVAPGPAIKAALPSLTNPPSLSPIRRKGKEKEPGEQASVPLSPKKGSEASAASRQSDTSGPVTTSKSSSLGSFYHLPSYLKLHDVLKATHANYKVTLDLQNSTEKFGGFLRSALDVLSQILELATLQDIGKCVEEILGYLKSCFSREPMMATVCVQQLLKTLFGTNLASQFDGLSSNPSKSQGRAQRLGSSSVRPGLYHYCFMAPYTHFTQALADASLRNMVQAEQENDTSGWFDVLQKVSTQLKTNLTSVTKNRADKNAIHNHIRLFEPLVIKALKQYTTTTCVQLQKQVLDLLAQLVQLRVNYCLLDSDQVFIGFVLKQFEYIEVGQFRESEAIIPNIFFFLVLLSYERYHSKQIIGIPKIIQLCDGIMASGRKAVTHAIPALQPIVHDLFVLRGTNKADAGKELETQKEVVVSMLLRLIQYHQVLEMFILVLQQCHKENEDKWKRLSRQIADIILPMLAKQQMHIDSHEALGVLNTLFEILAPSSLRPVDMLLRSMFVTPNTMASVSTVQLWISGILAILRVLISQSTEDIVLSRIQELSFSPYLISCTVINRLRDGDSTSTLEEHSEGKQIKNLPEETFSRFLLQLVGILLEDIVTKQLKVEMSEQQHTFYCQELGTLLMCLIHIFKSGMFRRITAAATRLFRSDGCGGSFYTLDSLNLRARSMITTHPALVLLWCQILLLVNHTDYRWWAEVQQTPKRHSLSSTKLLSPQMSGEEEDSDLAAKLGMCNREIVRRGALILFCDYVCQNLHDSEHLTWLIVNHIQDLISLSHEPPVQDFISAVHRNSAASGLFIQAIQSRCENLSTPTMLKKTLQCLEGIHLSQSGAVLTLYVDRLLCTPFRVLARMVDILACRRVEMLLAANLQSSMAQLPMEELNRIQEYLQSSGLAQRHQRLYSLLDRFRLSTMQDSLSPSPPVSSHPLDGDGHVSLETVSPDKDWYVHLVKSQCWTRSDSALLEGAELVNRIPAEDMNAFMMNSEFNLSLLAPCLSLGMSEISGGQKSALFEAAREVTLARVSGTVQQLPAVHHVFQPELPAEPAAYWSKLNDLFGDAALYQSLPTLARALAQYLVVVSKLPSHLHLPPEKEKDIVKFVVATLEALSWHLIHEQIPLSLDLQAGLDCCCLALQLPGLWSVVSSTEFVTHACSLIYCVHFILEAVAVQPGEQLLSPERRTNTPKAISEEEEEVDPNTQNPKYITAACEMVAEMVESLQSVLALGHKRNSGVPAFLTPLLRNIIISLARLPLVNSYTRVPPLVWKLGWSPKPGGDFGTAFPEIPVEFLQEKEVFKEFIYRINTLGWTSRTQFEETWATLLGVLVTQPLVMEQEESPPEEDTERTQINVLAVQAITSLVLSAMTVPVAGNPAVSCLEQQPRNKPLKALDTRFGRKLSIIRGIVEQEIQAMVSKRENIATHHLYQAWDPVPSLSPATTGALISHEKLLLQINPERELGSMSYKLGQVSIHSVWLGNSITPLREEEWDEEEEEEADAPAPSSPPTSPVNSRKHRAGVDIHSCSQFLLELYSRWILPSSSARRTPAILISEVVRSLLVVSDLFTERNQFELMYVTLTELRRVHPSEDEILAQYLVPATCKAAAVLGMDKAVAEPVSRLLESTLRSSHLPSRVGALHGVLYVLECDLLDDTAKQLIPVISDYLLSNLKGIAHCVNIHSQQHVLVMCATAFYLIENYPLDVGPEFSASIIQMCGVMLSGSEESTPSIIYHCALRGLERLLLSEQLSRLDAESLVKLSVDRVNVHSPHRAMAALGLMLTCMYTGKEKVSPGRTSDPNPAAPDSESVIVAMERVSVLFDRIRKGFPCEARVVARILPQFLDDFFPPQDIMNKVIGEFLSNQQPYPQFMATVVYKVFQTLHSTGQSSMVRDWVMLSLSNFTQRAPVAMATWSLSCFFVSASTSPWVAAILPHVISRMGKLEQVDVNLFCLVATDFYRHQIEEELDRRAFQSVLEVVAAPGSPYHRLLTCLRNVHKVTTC
# Sequence of UniProt Q9NWZ3 (Q9NWZ3 whole entry, looked up): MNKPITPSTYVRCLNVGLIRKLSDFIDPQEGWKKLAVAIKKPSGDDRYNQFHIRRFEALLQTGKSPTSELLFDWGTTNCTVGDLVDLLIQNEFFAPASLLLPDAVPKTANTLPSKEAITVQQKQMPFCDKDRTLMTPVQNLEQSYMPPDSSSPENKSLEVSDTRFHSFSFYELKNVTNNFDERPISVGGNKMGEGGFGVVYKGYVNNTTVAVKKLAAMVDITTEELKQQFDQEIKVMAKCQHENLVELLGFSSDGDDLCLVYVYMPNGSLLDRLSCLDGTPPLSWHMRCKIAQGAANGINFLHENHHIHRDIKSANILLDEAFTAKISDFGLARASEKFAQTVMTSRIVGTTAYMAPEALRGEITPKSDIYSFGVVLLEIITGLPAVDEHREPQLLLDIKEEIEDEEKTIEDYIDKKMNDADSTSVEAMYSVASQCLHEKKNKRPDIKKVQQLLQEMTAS
# Sequence of UniProt Q9NVR2 (Q9NVR2 whole entry, looked up): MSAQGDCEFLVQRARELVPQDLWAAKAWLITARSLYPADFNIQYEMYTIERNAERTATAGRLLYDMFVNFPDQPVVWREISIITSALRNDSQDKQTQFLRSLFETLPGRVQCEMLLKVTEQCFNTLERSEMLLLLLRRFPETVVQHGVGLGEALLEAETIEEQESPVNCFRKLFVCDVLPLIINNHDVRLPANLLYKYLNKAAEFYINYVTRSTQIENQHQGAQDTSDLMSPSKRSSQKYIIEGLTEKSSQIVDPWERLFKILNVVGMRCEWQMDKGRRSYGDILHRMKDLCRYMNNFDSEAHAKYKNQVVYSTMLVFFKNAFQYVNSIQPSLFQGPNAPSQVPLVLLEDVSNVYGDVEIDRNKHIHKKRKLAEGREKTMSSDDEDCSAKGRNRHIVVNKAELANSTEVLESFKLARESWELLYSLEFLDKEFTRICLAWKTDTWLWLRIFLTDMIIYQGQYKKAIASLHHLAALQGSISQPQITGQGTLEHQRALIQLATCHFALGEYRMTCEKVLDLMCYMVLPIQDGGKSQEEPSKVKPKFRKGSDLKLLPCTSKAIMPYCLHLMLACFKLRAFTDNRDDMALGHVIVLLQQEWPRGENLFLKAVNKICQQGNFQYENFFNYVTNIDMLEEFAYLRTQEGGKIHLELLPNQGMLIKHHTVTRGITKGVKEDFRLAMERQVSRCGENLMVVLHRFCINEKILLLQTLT
# Sequence of UniProt P17096 (P17096 whole entry, looked up): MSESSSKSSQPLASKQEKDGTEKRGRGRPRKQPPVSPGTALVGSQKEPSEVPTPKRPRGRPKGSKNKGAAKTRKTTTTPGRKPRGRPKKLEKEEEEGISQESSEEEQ
row,Target,log2 fold change
1,INTS14 (UniProt Q96SY0),0.007
2,INTS10 (UniProt Q9NVR2),-0.077
3,GPA33 (UniProt Q99795),-0.248
4,HAUS7 isoform 2 (UniProt Q99871),0.069
5,IRAK4 (UniProt Q9NWZ3),-0.08
6,GOLPH3L (UniProt Q9H4A5),-0.009
7,INTS1 (UniProt Q8N201),0.019
8,GMIP (UniProt Q9P107),-0.018
9,IARS2 (UniProt Q9NSE4),0.028
10,GLUL (UniProt P15104),0.031
11,HNRNPM (UniProt M0QZM1),0.152
12,GNB1 (UniProt P62873),0.069
13,HTT (UniProt P42858),0.066
14,HEATR6 (UniProt Q6AI08),0.008
15,GTF3C3 (UniProt Q9Y5Q9),-0.052
16,GLYR1 (UniProt Q49A26),0.142
17,IMPDH1 isoform 6 (UniProt P20839),0.053
18,HNRNPL (UniProt P14866),0.039
19,HNRNPD isoform 2 (UniProt Q14103),0.018

# Compound: c1ccc([C@@H]2C[C@H]2NC2CCNCC2)cc1
# Experiment: as above
# Method in brief: as §1
row,Target,log2 fold change
1,HK2 (UniProt P52789),0.063
2,IGF2BP3 (UniProt O00425),-0.002
3,INPPL1 (UniProt O15357),0.021
4,HMGB2 (UniProt P26583),0.161
5,ILRUN (UniProt Q9H6K1),0.028
6,HMGA1 (UniProt P17096),-0.135
7,HDAC3 (UniProt O15379),0.014
8,HAUS3 (UniProt Q68CZ6),0.064
9,"HDLBP, A0A024R4E5",0.008
10,IFNGR1 (UniProt P15260),-0.479
11,ILKAP (UniProt Q9H0C8),0.009
12,HMGCS1 (UniProt Q01581),-0.009
13,HMGN5 (UniProt P82970),0.083
14,GOLGA1 (UniProt Q92805),0.009
15,INTS14 (UniProt Q96SY0),0.009
16,INTS10 (UniProt Q9NVR2),-0.003

row,Target,log2 fold change
1,GPA33 (UniProt Q99795),-0.514 (active)
2,HAUS7 isoform 2 (UniProt Q99871),0.032
3,IRAK4 (UniProt Q9NWZ3),-0.024
4,GOLPH3L (UniProt Q9H4A5),0.021
5,INTS1 (UniProt Q8N201),0.004
6,GMIP (UniProt Q9P107),0.054
7,IARS2 (UniProt Q9NSE4),0.119
8,GLUL (UniProt P15104),0.053
9,GNB1 (UniProt P62873),-0.329
10,HTT (UniProt P42858),-0.054
11,HEATR6 (UniProt Q6AI08),0.014
12,GTF3C3 (UniProt Q9Y5Q9),0.032
13,GLYR1 (UniProt Q49A26),0.043
14,IMPDH1 isoform 6 (UniProt P20839),-0.051
15,HNRNPL (UniProt P14866),0.071
16,HNRNPD isoform 2 (UniProt Q14103),0.125
